Experimental data from paper PMC12529666, “Dysregulation of AGO2-miRNA dynamics underlies the AGO2-associated Lessel–Kreienkamp syndrome”.

B1: GCGCTTTA (ssRNA)
RNA 1: GAGUUCUACAGUCCGACGAUCCCAACGCGCUUUACACCUGGAAUUCUCGGGUGCCAA
RNA 2: UGGAGUGUGACAAUGGUGUUUG
DNA 1: GATCGTCGGACTGTAGAACTC
DNA 2: TTGGCACCCGAGAATTCCA
modifications: constant regions annealed to DNA blockers; guide miR-122 5' phosphate
B2: ATGCTTTA (ssRNA)
RNA 1: GAGUUCUACAGUCCGACGAUCCCAACAUGCUUUACACCUGGAAUUCUCGGGUGCCAA
RNA 2: UGGAGUGUGACAAUGGUGUUUG
DNA 1: GATCGTCGGACTGTAGAACTC
DNA 2: TTGGCACCCGAGAATTCCA
modifications: constant regions annealed to DNA blockers; guide miR-122 5' phosphate
B3: GTATTCTA (ssRNA)
RNA 1: GAGUUCUACAGUCCGACGAUCCCAACGUAUUCUACACCUGGAAUUCUCGGGUGCCAA
RNA 2: UGGAGUGUGACAAUGGUGUUUG
DNA 1: GATCGTCGGACTGTAGAACTC
DNA 2: TTGGCACCCGAGAATTCCA
modifications: constant regions annealed to DNA blockers; guide miR-122 5' phosphate
B4: GCATTTTA (ssRNA)
RNA 1: GAGUUCUACAGUCCGACGAUCCCAACGCAUUUUACACCUGGAAUUCUCGGGUGCCAA
RNA 2: UGGAGUGUGACAAUGGUGUUUG
DNA 1: GATCGTCGGACTGTAGAACTC
DNA 2: TTGGCACCCGAGAATTCCA
modifications: constant regions annealed to DNA blockers; guide miR-122 5' phosphate
B5: GCGCCCTG (ssRNA)
RNA 1: GAGUUCUACAGUCCGACGAUCCCAACGCGCCCUGCACCUGGAAUUCUCGGGUGCCAA
RNA 2: UGGAGUGUGACAAUGGUGUUUG
DNA 1: GATCGTCGGACTGTAGAACTC
DNA 2: TTGGCACCCGAGAATTCCA
modifications: constant regions annealed to DNA blockers; guide miR-122 5' phosphate
B6: GTATTTTA (ssRNA)
RNA 1: GAGUUCUACAGUCCGACGAUCCCAACGUAUUUUACACCUGGAAUUCUCGGGUGCCAA
RNA 2: UGGAGUGUGACAAUGGUGUUUG
DNA 1: GATCGTCGGACTGTAGAACTC
DNA 2: TTGGCACCCGAGAATTCCA
modifications: constant regions annealed to DNA blockers; guide miR-122 5' phosphate
B7: GCGTTCTA (ssRNA)
RNA 1: GAGUUCUACAGUCCGACGAUCCCAACGCGUUCUACACCUGGAAUUCUCGGGUGCCAA
RNA 2: UGGAGUGUGACAAUGGUGUUUG
DNA 1: GATCGTCGGACTGTAGAACTC
DNA 2: TTGGCACCCGAGAATTCCA
modifications: constant regions annealed to DNA blockers; guide miR-122 5' phosphate
B8: GTGCTTCA (ssRNA)
RNA 1: GAGUUCUACAGUCCGACGAUCCCAACGUGCUUCACACCUGGAAUUCUCGGGUGCCAA
RNA 2: UGGAGUGUGACAAUGGUGUUUG
DNA 1: GATCGTCGGACTGTAGAACTC
DNA 2: TTGGCACCCGAGAATTCCA
modifications: constant regions annealed to DNA blockers; guide miR-122 5' phosphate
B9: ACACCCTG (ssRNA)
RNA 1: GAGUUCUACAGUCCGACGAUCCCAACACACCCUGCACCUGGAAUUCUCGGGUGCCAA
RNA 2: UGGAGUGUGACAAUGGUGUUUG
DNA 1: GATCGTCGGACTGTAGAACTC
DNA 2: TTGGCACCCGAGAATTCCA
modifications: constant regions annealed to DNA blockers; guide miR-122 5' phosphate
B10: ACACTTTG (ssRNA)
RNA 1: GAGUUCUACAGUCCGACGAUCCCAACACACUUUGCACCUGGAAUUCUCGGGUGCCAA
RNA 2: UGGAGUGUGACAAUGGUGUUUG
DNA 1: GATCGTCGGACTGTAGAACTC
DNA 2: TTGGCACCCGAGAATTCCA
modifications: constant regions annealed to DNA blockers; guide miR-122 5' phosphate
B11: ACATTCTG (ssRNA)
RNA 1: GAGUUCUACAGUCCGACGAUCCCAACACAUUCUGCACCUGGAAUUCUCGGGUGCCAA
RNA 2: UGGAGUGUGACAAUGGUGUUUG
DNA 1: GATCGTCGGACTGTAGAACTC
DNA 2: TTGGCACCCGAGAATTCCA
modifications: constant regions annealed to DNA blockers; guide miR-122 5' phosphate

Target: AGO2 L192P (Homo sapiens, UniProt Q9UKV8 1-859, L192P;S387D;S824A;S828D;S831D;S834A)
Sequence (Q9UKV8 whole entry L192P/S387D/S824A/S828D/S831D/S834A): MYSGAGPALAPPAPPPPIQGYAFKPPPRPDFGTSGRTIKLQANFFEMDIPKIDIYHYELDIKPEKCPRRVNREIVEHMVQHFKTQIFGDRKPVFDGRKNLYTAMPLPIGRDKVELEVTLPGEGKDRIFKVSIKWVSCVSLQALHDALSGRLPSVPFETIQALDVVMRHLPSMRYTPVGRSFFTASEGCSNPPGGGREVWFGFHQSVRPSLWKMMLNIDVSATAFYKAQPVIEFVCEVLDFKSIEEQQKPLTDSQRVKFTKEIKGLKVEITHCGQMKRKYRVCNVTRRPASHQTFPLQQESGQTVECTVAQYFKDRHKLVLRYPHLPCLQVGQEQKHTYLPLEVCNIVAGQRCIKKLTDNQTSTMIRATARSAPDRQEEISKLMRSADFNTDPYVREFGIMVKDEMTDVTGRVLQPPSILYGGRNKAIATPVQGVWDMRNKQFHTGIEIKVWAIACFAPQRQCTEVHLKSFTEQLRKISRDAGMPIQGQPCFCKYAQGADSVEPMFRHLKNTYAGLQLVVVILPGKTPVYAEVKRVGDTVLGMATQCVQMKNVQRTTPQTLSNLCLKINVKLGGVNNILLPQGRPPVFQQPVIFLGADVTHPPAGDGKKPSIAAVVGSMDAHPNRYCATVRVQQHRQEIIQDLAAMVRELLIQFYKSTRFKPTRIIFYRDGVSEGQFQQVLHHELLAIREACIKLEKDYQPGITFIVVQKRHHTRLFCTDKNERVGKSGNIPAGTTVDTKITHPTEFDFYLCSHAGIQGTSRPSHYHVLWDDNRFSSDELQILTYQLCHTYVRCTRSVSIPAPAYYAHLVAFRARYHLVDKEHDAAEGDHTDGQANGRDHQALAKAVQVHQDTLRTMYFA
Assay: RNA Bind-n-Seq (nitrocellulose filter binding and sequencing); miR-122 guide loaded in AGO2; 60 min incubation; 30 mM Tris pH 8.0, 100 mM potassium acetate, 2 mM magnesium acetate, 0.5 mM TCEP, 0.005% NP-40, 0.01 mg/ml yeast tRNA; 3 nM AGO2-miR-122, 100 nM RNA library; 60; high values mean tight binding
Conditions: protein: recombinant; tags: His6 (N-terminal, pFastBac HTA)
Method in brief: (§1)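 Fold enrichment is each target's read fraction divided by its read fraction in the input library. Sf9 insect cells expressed His-tagged AGO2 from baculovirus; the protein was loaded with a synthetic guide RNA and purified by Ni-NTA and a biotinylated capture oligo. The bound RNA was extracted, reverse-transcribed, barcode-amplified and sequenced on Illumina.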

Row | Binder | binding signal
1 | B1 | 0.493 fold enrichment over input
2 | B2 | 0.487 fold enrichment over input
3 | B3 | 0.434 fold enrichment over input
4 | B4 | 0.476 fold enrichment over input
5 | B5 | 0.424 fold enrichment over input
6 | B6 | 0.481 fold enrichment over input
7 | B7 | 0.449 fold enrichment over input
8 | B8 | 0.507 fold enrichment over input
9 | B9 | 0.472 fold enrichment over input
10 | B10 | 0.388 fold enrichment over input
11 | B11 | 0.392 fold enrichment over input

Target: AGO2 A367P (Homo sapiens, UniProt Q9UKV8 1-859, A367P;S387D;S824A;S828D;S831D;S834A)
Sequence (Q9UKV8 whole entry A367P/S387D/S824A/S828D/S831D/S834A): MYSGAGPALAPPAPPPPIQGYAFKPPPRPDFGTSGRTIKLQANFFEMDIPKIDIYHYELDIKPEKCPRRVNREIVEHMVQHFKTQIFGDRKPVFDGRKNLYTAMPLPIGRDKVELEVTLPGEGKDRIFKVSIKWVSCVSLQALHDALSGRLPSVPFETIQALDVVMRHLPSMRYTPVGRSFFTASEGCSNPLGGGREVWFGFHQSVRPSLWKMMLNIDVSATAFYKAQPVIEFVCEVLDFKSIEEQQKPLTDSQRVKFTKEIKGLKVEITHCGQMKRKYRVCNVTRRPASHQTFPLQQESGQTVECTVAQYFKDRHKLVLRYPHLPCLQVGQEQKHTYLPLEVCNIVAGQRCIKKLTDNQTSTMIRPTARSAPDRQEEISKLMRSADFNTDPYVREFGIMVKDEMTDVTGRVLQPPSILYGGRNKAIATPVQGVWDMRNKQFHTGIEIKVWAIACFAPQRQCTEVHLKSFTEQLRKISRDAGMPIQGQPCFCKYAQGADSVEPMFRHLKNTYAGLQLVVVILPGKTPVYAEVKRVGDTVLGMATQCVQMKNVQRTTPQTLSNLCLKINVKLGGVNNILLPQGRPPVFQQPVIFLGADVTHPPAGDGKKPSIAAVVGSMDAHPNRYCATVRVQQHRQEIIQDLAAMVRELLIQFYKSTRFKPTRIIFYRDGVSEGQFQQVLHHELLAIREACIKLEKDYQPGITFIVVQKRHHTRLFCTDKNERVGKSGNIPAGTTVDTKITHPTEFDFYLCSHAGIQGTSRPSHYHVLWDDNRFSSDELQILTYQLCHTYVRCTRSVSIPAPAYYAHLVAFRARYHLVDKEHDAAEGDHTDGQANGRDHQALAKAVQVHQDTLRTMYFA
Assay: as above
Conditions: protein: recombinant; tags: His6 (N-terminal, pFastBac HTA)
Method in brief: as §1

Row | Binder | binding signal
12 | B1 | 0.201 fold enrichment over input
13 | B2 | 0.175 fold enrichment over input
14 | B3 | 0.164 fold enrichment over input
15 | B4 | 0.18 fold enrichment over input
16 | B5 | 0.172 fold enrichment over input
17 | B6 | 0.166 fold enrichment over input
18 | B7 | 0.169 fold enrichment over input
19 | B8 | 0.218 fold enrichment over input
20 | B9 | 0.217 fold enrichment over input
21 | B10 | 0.177 fold enrichment over input
22 | B11 | 0.13 fold enrichment over input

Target: AGO2 T357M (Homo sapiens, UniProt Q9UKV8 1-859, T357M;S387D;S824A;S828D;S831D;S834A)
Sequence (Q9UKV8 whole entry T357M/S387D/S824A/S828D/S831D/S834A): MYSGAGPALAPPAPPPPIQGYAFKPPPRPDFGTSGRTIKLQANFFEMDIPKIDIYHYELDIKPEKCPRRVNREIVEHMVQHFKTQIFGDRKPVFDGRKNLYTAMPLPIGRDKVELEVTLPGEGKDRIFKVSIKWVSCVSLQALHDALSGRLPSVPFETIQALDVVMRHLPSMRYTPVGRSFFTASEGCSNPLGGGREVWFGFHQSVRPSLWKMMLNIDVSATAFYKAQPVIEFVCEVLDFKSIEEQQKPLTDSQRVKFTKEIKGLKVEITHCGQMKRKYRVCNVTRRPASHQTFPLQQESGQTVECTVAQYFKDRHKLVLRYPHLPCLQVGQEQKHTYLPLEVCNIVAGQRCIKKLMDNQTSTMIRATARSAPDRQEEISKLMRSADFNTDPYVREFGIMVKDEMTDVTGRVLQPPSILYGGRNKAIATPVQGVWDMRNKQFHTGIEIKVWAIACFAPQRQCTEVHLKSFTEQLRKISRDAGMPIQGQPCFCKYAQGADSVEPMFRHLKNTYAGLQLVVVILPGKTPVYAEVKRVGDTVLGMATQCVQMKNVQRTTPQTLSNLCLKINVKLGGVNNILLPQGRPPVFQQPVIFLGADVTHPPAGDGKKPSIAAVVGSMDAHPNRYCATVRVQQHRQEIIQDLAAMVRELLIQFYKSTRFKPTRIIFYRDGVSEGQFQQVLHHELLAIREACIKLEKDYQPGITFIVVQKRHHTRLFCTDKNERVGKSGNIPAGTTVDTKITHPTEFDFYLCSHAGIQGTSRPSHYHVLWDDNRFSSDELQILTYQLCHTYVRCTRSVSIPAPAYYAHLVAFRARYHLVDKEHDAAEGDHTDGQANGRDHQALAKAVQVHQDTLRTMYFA
Assay: as above
Conditions: protein: recombinant; tags: His6 (N-terminal, pFastBac HTA)
Method in brief: as §1

Row | Binder | binding signal
23 | B1 | 0.695 fold enrichment over input
24 | B2 | 0.582 fold enrichment over input
25 | B3 | 0.606 fold enrichment over input
26 | B4 | 0.643 fold enrichment over input
27 | B5 | 0.675 fold enrichment over input
28 | B6 | 0.617 fold enrichment over input
29 | B7 | 0.609 fold enrichment over input
30 | B8 | 0.615 fold enrichment over input
31 | B9 | 0.558 fold enrichment over input
32 | B10 | 0.494 fold enrichment over input
33 | B11 | 0.531 fold enrichment over input

Target: AGO2 F182del (Homo sapiens, UniProt Q9UKV8 1-859, S387D;S824A;S828D;S831D;S834A;del182-182)
Sequence (Q9UKV8 other isoform, or with tags, fused parts or gaps S387D;S824A;S828D;S831D;S834A;del182-182): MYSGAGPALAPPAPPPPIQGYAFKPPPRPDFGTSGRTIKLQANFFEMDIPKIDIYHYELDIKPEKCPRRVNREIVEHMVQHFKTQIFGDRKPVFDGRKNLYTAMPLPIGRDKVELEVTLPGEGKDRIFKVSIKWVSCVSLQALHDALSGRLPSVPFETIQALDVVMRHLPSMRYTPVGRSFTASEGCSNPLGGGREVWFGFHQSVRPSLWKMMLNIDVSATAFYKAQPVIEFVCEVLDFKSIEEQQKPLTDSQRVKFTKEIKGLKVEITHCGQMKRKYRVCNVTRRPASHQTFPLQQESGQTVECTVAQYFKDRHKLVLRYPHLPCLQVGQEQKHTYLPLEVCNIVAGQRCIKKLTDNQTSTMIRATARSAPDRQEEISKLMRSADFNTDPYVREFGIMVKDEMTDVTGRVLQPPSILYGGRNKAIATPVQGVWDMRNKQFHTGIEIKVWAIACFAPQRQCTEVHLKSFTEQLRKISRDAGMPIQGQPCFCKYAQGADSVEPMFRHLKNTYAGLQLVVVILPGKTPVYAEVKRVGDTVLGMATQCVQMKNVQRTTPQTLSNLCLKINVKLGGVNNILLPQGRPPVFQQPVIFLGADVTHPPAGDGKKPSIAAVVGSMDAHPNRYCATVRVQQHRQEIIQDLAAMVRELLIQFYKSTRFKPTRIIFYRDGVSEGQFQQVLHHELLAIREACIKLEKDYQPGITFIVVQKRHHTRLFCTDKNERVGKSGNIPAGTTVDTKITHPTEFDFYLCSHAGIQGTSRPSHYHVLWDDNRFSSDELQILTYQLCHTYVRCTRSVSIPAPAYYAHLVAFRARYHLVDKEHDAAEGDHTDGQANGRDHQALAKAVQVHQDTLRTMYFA
Assay: as above
Conditions: protein: recombinant; tags: His6 (N-terminal, pFastBac HTA)
Method in brief: as §1

Row | Binder | binding signal
34 | B4 | 0.123 fold enrichment over input
35 | B8 | 0.235 fold enrichment over input
36 | B9 | 0.942 fold enrichment over input
